{"source": "PubChem BioAssay (EPA / NIEHS)", "note": "Activity calls are given as the source filed them. Rule for the calls: active = hit-call score of the fitted dose curve at least 0.9, where 1 is the maximum; inactive = score below 0.9."}
{"assay": "ATG_TGFb_CIS: Attagene CIS-FACTORIAL HepG2 Assay for human Transforming Growth Factor (TGF) (AID 2282967)", "details": "HepG2 Attagene CIS TGFb reporter, mRNA transcription; actives raise or lower the signal", "in_short": "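Cells were dosed for 24 hours, after which total RNA was reverse-transcribed and reporter sequences amplified, labeled and sized by capillary electrophoresis. Activity was fitted in both directions against DMSO.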"}
{"smiles": "C=C(C)[C@H]1Cc2c(ccc3c2O[C@@H]2COc4cc(OC)c(OC)cc4[C@@H]2C3=O)O1", "outcome": "inactive"}
{"smiles": "COP(=O)(OC)OC(Br)C(Cl)(Cl)Br", "note": "(stereo not drawn)", "outcome": "inactive"}
{"smiles": "CN(C)C(=O)Nc1cccc(C(F)(F)F)c1", "outcome": "inactive"}
{"smiles": "S=C1NCCN1", "outcome": "inactive"}
{"smiles": "CNC(=O)ON=C(C)SC", "outcome": "inactive"}
{"smiles": "O=c1ccc(=O)[nH][nH]1", "outcome": "inactive"}
{"smiles": "CCOP(=S)(OCC)Oc1ccc2c(C)c(Cl)c(=O)oc2c1", "outcome": "inactive"}
{"smiles": "CSC1=N[C@@](C)(c2ccccc2)C(=O)N1Nc1ccccc1", "outcome": "inactive"}
{"smiles": "CN1COCN(Cc2cnc(Cl)s2)C1=N[N+](=O)[O-]", "outcome": "inactive"}
{"smiles": "C[Si](Cn1cncn1)(c1ccc(F)cc1)c1ccc(F)cc1", "outcome": "inactive"}
{"smiles": "CC(C)[C@H](C(=O)O[C@H](C#N)c1cccc(Oc2ccccc2)c1)c1ccc(Cl)cc1", "outcome": "inactive"}
{"smiles": "O=C(O)c1cc(Oc2ccc(C(F)(F)F)cc2Cl)ccc1[N+](=O)[O-]", "outcome": "inactive"}
{"smiles": "Nc1nc(N)nc(NC2CC2)n1", "outcome": "inactive"}
{"smiles": "CC(C1CC1)C(O)(Cn1cncn1)c1ccc(Cl)cc1", "note": "(stereo not drawn)", "outcome": "inactive"}
{"smiles": "CCOP(=S)(OCC)SCCSCC", "outcome": "inactive"}
{"smiles": "C[N+]1(C)CCCCC1", "outcome": "inactive"}
{"smiles": "CCOP(=S)(OCC)Oc1cc(C)nc(C(C)C)n1", "outcome": "inactive"}
{"smiles": "FC(F)C(F)(F)OCC(Cn1cncn1)c1ccc(Cl)cc1Cl", "note": "(stereo not drawn)", "outcome": "inactive"}
{"smiles": "CSc1nnc(C(C)(C)C)c(=O)n1N", "outcome": "inactive"}
{"smiles": "CCOP(=S)(OCC)Oc1ccc([N+](=O)[O-])cc1", "outcome": "inactive"}
{"smiles": "CCOP(=O)(OCC)Oc1cc(C)nc(C(C)C)n1", "outcome": "inactive"}
{"smiles": "CCNc1nc(Cl)nc(NC(C)(C)C#N)n1", "outcome": "inactive"}
{"smiles": "COc1cccc(C(=O)NN(C(=O)c2cc(C)cc(C)c2)C(C)(C)C)c1C", "outcome": "inactive"}
